Results: ChEMBL document CHEMBL4513216, “Probing the Open Global Health Chemical Diversity Library for Multistage-Active Starting Points for Next-Generation Antimalarials” (ACS Infect Dis, 2020)
In all, about 65,000 compounds went through this assay and about 2,100 (3.2%) showed an effect of 50% or more. The median lay at about -52%. This is one part of a sample in which strong results are shown more often than they occur.

Each molecule was assayed on Plasmodium falciparum (assay: Screen against P. falciparum Asexual Blood Stage (ABS), at 5uM). Details: tested at 5 uM.
Format: functional, Dd2
Work on `O=C(C[C@@H]1COC[C@H]2CN(C3CCC3)C[C@@H]12)NCc1cccnc1` yielded an INHIBITION of -138%. Work on `Cc1sc2c(C3CCCN(C)C3)nc(C)n2c1C` (configuration not stated) yielded an INHIBITION of 42.7%. `O=C(Nc1cccnc1)[C@H]1C[C@H]2OCC[C@H]2N(CC2CC2)C1` was tested, and the INHIBITION was -67.1%. For `Cc1cccc(C)c1NC(=O)CNC(C)Cc1ccsc1` (configuration not stated), the INHIBITION was 29.6%. With `COc1cccc(C2=CCN(CCN3CCOC3=O)CC2)c1` the INHIBITION was -8.54%. `Fc1cnc(N2CCN3C[C@H](Oc4cncnc4)C[C@H]3C2)nc1` was tested, and the INHIBITION was -74.8%. `COc1cc(OC)c(C2SCC(=O)Nc3n[nH]cc32)cc1OC` (configuration not stated) showed an INHIBITION of -189%. In the case of `CC(c1cn2ccsc2n1)n1cc2[nH]cccc-2c1=O` (configuration not stated), the INHIBITION is reported as -134%. `Cc1ccccc1-n1cc(C2=CCN(CCN3CCOCC3)CC2)cn1` was tested, and the INHIBITION was -4.21%. `OCCN1CCC(CNCc2ccc(N3CCCCC3)cc2)CC1` gave an INHIBITION of 91.9%. For `O=C(NC[C@]12COC[C@H]1CN(Cc1cccnc1)C2)C1CCC1`, the INHIBITION was -49.9%. Molecule `COC[C@]12COC[C@H]1CN(Cc1ccc3ccccc3n1)C2` has an INHIBITION of -29.2%. `CCN1CCN(c2ccc(C(=O)NCCOC)cc2F)CC1` showed an INHIBITION of -56%. In the case of `COCCN1CCc2cc(C(=O)NC(C)C)c(NCC(C)C)nc2CC1`, the INHIBITION is reported as 78.9%. `COC(=O)c1cc(OCC2CCC2)cc(C(=O)N[C@@H]2CNCC[C@H]2O)c1` gave an INHIBITION of 90.1%. `OCCCN(CCc1cccc(F)c1)C1CC1` gave an INHIBITION of -63.8%. `CN1CCCC(c2cccc(Cc3ccccc3Cl)n2)C1` (configuration not stated) gave an INHIBITION of 70.3%. With `CC(NCC1CCN(CCO)CC1)c1ccc(Cl)cc1` (configuration not stated) the INHIBITION was 93.9%. `O=C1N(Cc2ccc(Cl)cc2)CCC12CCCNC2` (configuration not stated) gave an INHIBITION of 85.4%. `Cc1n[nH]c2c1C(c1ccc(Br)cc1)SCC(=O)N2` (configuration not stated) gave an INHIBITION of -33.1%. `CC(C)N1CCO[C@H]2CN(C(=O)Cc3cccs3)C[C@H]21` was tested, and the INHIBITION was -102%. `Cc1cnn(CC(C)NCc2cccnc2)c1` (configuration not stated) showed an INHIBITION of -41.2%. `O=C1[C@H]2CN(Cc3ccc(F)cc3)C[C@H]2CN1c1cncnc1` gave an INHIBITION of 2.38%. For `CCc1cc(N2CCN3CCCCC3C2)n2nccc2n1` (configuration not stated), the INHIBITION was 6.52%. Work on `OC1(CN2CCC(Oc3cccc(C(F)(F)F)c3)CC2)CCNC1` (configuration not stated) yielded an INHIBITION of 90.3%. `C[C@H]1C[C@H]2CN(Cc3ccccn3)CC[C@@H]2O1` gave an INHIBITION of -8.95%. `COCCCN1CCCCC12CC(=O)N(Cc1ccccn1)C2` (configuration not stated) showed an INHIBITION of -98.8%. `C[C@H]1CN2C[C@H](O)CC2CN1Cc1ccncc1` (some centres not stated) gave an INHIBITION of -85.4%. For `Cc1ccc(N2CCO[C@H]3CN(Cc4ccoc4)C[C@H]32)nn1`, the INHIBITION was -106%. Molecule `CCc1ncc(C(=O)N2CC[C@H]3CC[C@@H](C2)N3C)cn1` has an INHIBITION of -3.55%. In the case of `Clc1ccccc1C1(c2ccnc(C3CC3)n2)CCNCC1`, the INHIBITION is reported as 73.5%. Work on `O=C(NCCN1CCCCC1)C(c1ccccc1)N1CCCC1` (configuration not stated) yielded an INHIBITION of 80%. `Cc1noc(C)c1CN1CCCC2(CCN(CC3CCCC3)C2)C1` (configuration not stated) was tested, and the INHIBITION was 83.1%. `COc1cccc(C2SCC(=O)Nc3n[nH]cc32)c1OC(C)C` (configuration not stated) was tested, and the INHIBITION was -75.3%. Work on `CCN1CCNC(=O)C12CCN(C(=O)Cc1ccccn1)CC2` yielded an INHIBITION of -95%. In the case of `COCCN1C[C@@H](C)[C@@]2(COCCN(C(=O)c3ccno3)C2)C1`, the INHIBITION is reported as -103%. `CCN(CC1CN(Cc2nc(C3CC3)no2)CCO1)c1cccnn1` (configuration not stated) showed an INHIBITION of 73.3%. In the case of `CNCCc1nc2cc(Cl)ccc2[nH]1`, the INHIBITION is reported as -71%. `Cc1nc(CO[C@@H]2CN(Cc3cccnc3)[C@@H]3COC[C@@H]32)cs1` was tested, and the INHIBITION was -14.2%. With `CC(Cc1cccc(Cl)c1)NC(=O)NCc1ncnn1C` (configuration not stated) the INHIBITION was -104%. Molecule `CCn1cc(CN2CCCCC2CCn2ccnc2C)cc1C#N` (configuration not stated) has an INHIBITION of 78.2%. `CC(NCCc1nccn1Cc1ccccc1)c1ccsc1` (configuration not stated) showed an INHIBITION of 83.5%. Work on `CNC(=O)[C@H]1C[C@@H]2CN(Cc3c(C)noc3C)C[C@@H]2N1C(C)=O` yielded an INHIBITION of -19.9%. Molecule `Cn1ncc2c1NC(=O)CSC2c1ccc2c(c1)OCO2` (configuration not stated) has an INHIBITION of -86%. With `CC(C)C1CCCN1C(=O)c1ccc(-n2ncc(C#N)c2N)cc1` (configuration not stated) the INHIBITION was 71.4%. In the case of `Clc1ccc(-n2nnnc2C2(NCc3ccco3)CCCCC2)cc1`, the INHIBITION is reported as 5.42%. With `c1cnc(NC[C@H]2OC[C@@H]3CCN(Cc4nccs4)C[C@@H]32)nc1` the INHIBITION was -52.4%. With `O[C@@H]1CC(CNCc2ccc(Cl)cc2)(COc2cccnc2)C[C@@H]1O` (some centres not stated) the INHIBITION was 70.3%. `c1ccc(-c2cc(CN3C[C@H]4CC[C@H]3C4)on2)cc1` showed an INHIBITION of 5.39%. With `COc1ccc(CCN)cc1-c1ccc(S(C)(=O)=O)cc1` the INHIBITION was 21.8%. `CC[C@H](C)[C@@H](CO)NC(C)Cc1ccccc1F` (some centres not stated) showed an INHIBITION of 49.7%. For `CCOCC(O)CN1CCN(C(=O)Cc2cccc(C)c2)CC1` (configuration not stated), the INHIBITION was 59.6%.
